Hits are enriched below; roughly 1.8% of the tested compounds scored in any of these assays.
CCHF vOTU inh-1 = blocks the CCHF virus ovarian tumor domain protease; CCHFV vOTU protease, Pep-AMC fluorescence; inhibition, % at 11.5 µM; actives 0.55% (n = 370,000)
BH1578 lux ind = inducers of Vibrio cholerae quorum light production without autoinducers | V. cholerae BH1578 lux reporter, luminescence, 6 h | activation, % at 18.7 µM | actives 0.16% (n = 350,000); in the data active = activation mostly above about 9.7%, no sharp cut-off
MazEF act = increases E. coli MazEF RNase cleavage of RNA; AID 504720; activation, % at 20 µM; actives 0.32% (n = 350,000); FAM/BHQ RNA-DNA oligo cleavage fluorescence, 5 h; P0AE70; in the data active = activation above about 50%
Target sequence (P0AE70 whole entry, looked up): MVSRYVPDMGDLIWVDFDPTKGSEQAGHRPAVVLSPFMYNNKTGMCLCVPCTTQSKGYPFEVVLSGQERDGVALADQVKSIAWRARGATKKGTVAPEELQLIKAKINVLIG
PrPC surface inh = cell surface PrPC inhibition, primary TR-FRET screen; P04156; TR-FRET read-out; inhibition, % at 13.8 µM; actives 0.43% (n = 370,000); in the data active = inhibition above about 24%
Y pestis TopoI = inhibitors of Yersinia pestis topoisomerase I; AID 504884; Y. pestis Topo-I cleavage product accumulation, plate reader; activity, % at 10 µM; actives 0.064% (n = 360,000); in the data active = activity above about 50%, passing the limit was not always enough
DUSP3 inh = DUSP3 (human) phosphatase inhibition; actives 0.52% (n = 290,000); AID 1654; recombinant VHR phosphatase, pNPP absorbance; inhibition, % at 13.3 µM; P51452; in the data active = inhibition above about 50%
Target sequence (P51452 whole entry, looked up): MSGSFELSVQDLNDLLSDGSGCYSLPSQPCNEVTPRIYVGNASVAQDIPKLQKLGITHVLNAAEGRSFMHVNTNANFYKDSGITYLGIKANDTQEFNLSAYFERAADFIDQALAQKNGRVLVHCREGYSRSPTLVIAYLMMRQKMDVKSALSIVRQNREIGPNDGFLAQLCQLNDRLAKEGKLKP
CCHF vOTU inh-2 = confirmation of CCHF virus vOTU protease inhibitors; inhibition, % at 11.5 µM; Recombinant CCHFV vOTU, Pep-AMC fluorescence; shares compounds with CCHF vOTU inh-1; actives 17% (n = 1,900)
Hits are given with their value; i = inactive; nt = no result given. Cut-off read from the data, not from the text of the source, unless noted: active = inhibition above about 30%; inactive = the rest.

SMILES	CCHF vOTU inh-1	BH1578 lux ind	MazEF act	PrPC surface inh	Y pestis TopoI	DUSP3 inh	CCHF vOTU inh-2
CCC(=O)Nc1ccc(NC(=O)c2ccc3c(c2)OCO3)cc1	i	i	i	i	i	i	nt
CC(C)c1ccc(C(=O)OCC(=O)c2c(N)n(C)c(=O)n(C)c2=O)cc1	i	i	i	i	i	nt	nt
CCCCCn1nnnc1C1(C)CCSCC(=O)N1Cc1ccco1 (centres undefined)	i	nt	nt	i	nt	nt	nt
O=C1C[C@@H](O)[C@H](O)c2cccc(O)c21	45	nt	nt	i	nt	nt	i
Cc1c(C(=O)NCc2ccc3c(c2)OCO3)sc2nc(-c3ccccc3)cn12	i	i	i	i	i	i	nt
CCc1ccc([C@@H]2CC(=O)[C@@H]3CN(S(=O)(=O)c4ccc(Cl)cc4)[C@H](c4ccc(C)cc4)C[C@@H]3N2S(=O)(=O)c2ccc(C)cc2)cc1	35	nt	nt	i	nt	nt	i
CC(C)n1c(SC2C(=O)CC(C)(C)CC2=O)nc2c1c(=O)n(C)c(=O)n2C	30	i	i	i	i	i	i
COC(=O)c1cc(S(=O)(=O)NCC2CCN(Cc3ccccc3F)CC2)c[nH]1	i	i	i	i	i	i	nt
O=C(Cc1c[nH]c2ccccc12)Nc1ccc(Nc2cccnc2)c(-c2ccc(-c3ccccc3)cc2F)c1	30	nt	nt	i	nt	nt	i
COC(=O)[C@@]12CCCCC3=C1N(CCC3)C(=O)[C@H]2CC(=O)N1CCCCC1	i	nt	nt	i	nt	nt	nt
CC(C)(C)C(=O)NC1CCCCN(Cc2cccc(Cl)c2)C1=O (centres undefined)	i	nt	nt	i	nt	nt	nt
C=CCNC(=S)N1C[C@H]2CON(C)[C@H]2C[C@H]1c1ccccc1Br	i	nt	nt	i	nt	nt	nt
COc1ccc(CCN(Cc2cccs2)S(=O)(=O)c2ccc(F)cc2)cc1OC	i	nt	nt	i	nt	nt	nt
NC(=O)C1C2CCC(C2)C1C(N)=O (centres undefined)	i	i	i	i	i	nt	nt
Fc1cccc(CNc2ncnc3ccc(-c4ccc5c(c4)OCO5)cc23)c1	30	i	i	i	i	nt	i
Cc1ccc2oc(=O)c3cc(C(=O)NCCCN4CCC(C)CC4)sc3c2c1	i	nt	nt	i	nt	nt	nt
COC(=O)[C@]12C[C@H](CC(=O)NCCc3ccccc3OC)C(=O)N(Cc3ccc(Cl)cc3Cl)C1=C[C@H](C(C)(C)C)O[C@@H]2C	30	nt	nt	i	nt	nt	i
O=C(Nc1ncc([N+](=O)[O-])s1)C1CCN(S(=O)(=O)c2cnc[nH]2)CC1	31	i	i	i	i	i	i
COc1ccc(C2CCC3(CCC(=O)N3CCOC(=O)NCc3ccc(Cl)cc3)CC2)cc1 (centres undefined)	i	nt	nt	i	nt	nt	nt
O=C1Cc2ccccc2C(=O)N1CCc1ccccc1	100	i	i	i	i	i	102
CCOC(=O)c1oc2c(c1C)/C(=N/O)CCC2	33	i	i	i	i	i	i
CCCCOc1ccc(C(=O)n2ccc3ccc(-c4ccc5ccn(Cc6cccc(C(=O)OC)c6)c5c4)cc32)cc1	i	nt	nt	i	nt	nt	nt
CCOC(=O)c1sc(N2C(=O)C(O)=C(C(=O)c3ccco3)C2c2cccc(Cl)c2)nc1C (centres undefined)	42	i	nt	i	i	i	i
COc1cc2sc3cc(NCCCN4CCOCC4)ccc3c(=O)c2cc1OC	i	i	i	i	i	nt	nt
CCOC(=O)[C@]12CCC=C1N(Cc1ccco1)C(=O)[C@H](CC(=O)NCc1cccs1)C2	33	nt	nt	i	nt	nt	i
CCN(CC)c1ccc(NC(=O)c2cc3c(C)nn(-c4ccccc4)c3s2)cc1	i	nt	nt	i	nt	nt	nt
Nn1cnnc1N/N=C\c1ccc(-c2ccccc2[N+](=O)[O-])o1	97	i	i	i	i	i	i
C(=N\Nc1ncnc2sc3c(c12)CCC3)/c1ccncc1	34	i	i	i	i	50	i
O=C(N[C@H](CO)Cc1ccccc1)[C@H]1O[C@@H](n2ccc(=O)[nH]c2=O)[C@H](O)[C@@H]1O	i	nt	nt	i	nt	nt	nt

Compound activity: PubChem, several laboratories
